# Source: PubChem (National Center for Advancing Translational Sciences (NCATS))
# AmpC inh detg = qHTS Inhibitors of AmpC Beta-Lactamase (assay with detergent); P00811; AmpC hydrolysis of nitrocefin, absorbance 480 nm, 0.01% Triton; Potency, µM (titrated, usually from 114 µM), inactives show top-dose activity change, negative = inhibition, usual class: inhibitors; 370,000 tested, 0.041% active; AID 485294, 2010;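 also: potency is read from the fitted curve at half-maximal effect; 0% = no-compound wells and -100% = no-enzyme wells; nearly all actives have a fitted effect of over 25% in size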
# Target sequence (P00811 whole entry, looked up): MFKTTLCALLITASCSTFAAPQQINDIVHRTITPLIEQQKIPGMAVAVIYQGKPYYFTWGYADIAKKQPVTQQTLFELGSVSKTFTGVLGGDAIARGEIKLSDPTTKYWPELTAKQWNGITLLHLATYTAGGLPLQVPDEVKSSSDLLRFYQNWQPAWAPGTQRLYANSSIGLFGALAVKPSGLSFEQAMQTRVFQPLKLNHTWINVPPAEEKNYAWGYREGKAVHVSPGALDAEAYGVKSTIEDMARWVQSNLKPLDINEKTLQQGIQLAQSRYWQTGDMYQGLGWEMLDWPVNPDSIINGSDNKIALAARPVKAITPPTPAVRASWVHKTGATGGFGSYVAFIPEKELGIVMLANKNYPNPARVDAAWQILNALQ
#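 AmpC (5.3 nM in the dispensed reagent) in 20 mM phosphate pH 7.0 with 0.01% (detergent screen) or 0.0001% Triton X-100 was preincubated with compounds for 15 min at room temperature. Nitrocefin was then added from an 800 uM solution, and hydrolysis was followed at 480 nm.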
# SARS PLP yeast = qHTS of Yeast-based Assay for SARS-CoV PLP | S. cerevisiae expressing SARS-CoV PLpro, growth rescue | Potency, µM (series often up to 32.9 µM), for the others: top-dose activity, positive = growth rescue, hits mostly activators | 330,000 tested, 0.19% active; calls by dose curve; also: potency is read from the fitted curve at half-maximal effect; 0% is about no effect; nearly all actives have a fitted effect of over 55% in size
# Shiga toxin inh = A qHTS for Small Molecule Inhibitors of Shiga Toxin. Vero cells, Shiga toxin protein synthesis inhibition reporter. inhibition, % at 38.7 µM. 290,000 tested, 9.2% active. AID 2315, 2010; in the data active = inhibition mostly above about 28%, no sharp cut-off; inactive = mostly below about 43%; also: 0% is about no effect
# Cycloheximide cs = Cycloheximide Counterscreen for Small Molecule Inhibitors of Shiga Toxin | max response, % | cell reporter, cycloheximide protein synthesis inhibition counterscreen | 300,000 tested, 12% active | AID 2314, 2010; in the data active = max response mostly above about 13%, no sharp cut-off; inactive = mostly below about 14%; also: read at 38.3 µM for the half of the compounds with a filed dose; 0% is about no effect
# AMA1 RON2 block = qHTS for Inhibitors of AMA1-RON; Towards Development of Antimalarial Drug Lead: Primary Screen; Plasmodium falciparum AMA1 (3D7) - RON2 peptide interaction; AlphaScreen AMA1-biotinylated RON2 peptide binding; Potency, µM (series often up to 58.2 µM), inactives show at the top dose activity change, negative = inhibition, actives largely listed as inhibitors; 360,000 tested, 0.2% active; AID 720542, 2013;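 also: potency is read from the fitted curve at half-maximal effect; 0% = vehicle wells and -100% = peptide control; nearly all actives have a fitted effect of over 45% in size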
#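 AMA1 (3D7) with his tag at 25 nM final met compounds first, then biotinylated RON2 peptide at 25 nM; detection used donor plus acceptor beads, 10 µg/mL apiece, read by AlphaScreen after 30 min at room temperature.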
# AmpC no deterg = qHTS Inhibitors of AmpC Beta-Lactamase (assay without detergent). AID 485341, 2010. 330,000 tested, 0.52% active. Potency, µM (top dose mostly 57.1 µM), for inactives: at the highest dose activity change, negative = inhibition, hits mostly inhibitors. P00811. AmpC nitrocefin hydrolysis, absorbance 480 nm, 0.0001% Triton;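 also: potency is read from the fitted curve at half-maximal effect; plate controls were no compound for no effect and no enzyme for full effect; nearly all actives have a fitted effect of over 20% in size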
#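 20 mM phosphate pH 7.0 + 0.01% (detergent screen) or 0.0001% Triton X-100; 5.3 nM AmpC reagent; cpd preinc 15 min RT; nitrocefin (800 uM stock) to start; A480 q20 s × 4 min; Activity was normalised to no-enzyme and no-compound control wells.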
# * = called active by the depositor; ? = inconclusive; nt = no result shown; [ ] = dose if it differs, or a comment. This is one part of a sample in which hits are shown more often than they occur. Unless noted, calls follow the shape of the dose curve; as a rule, active = well fitted curve in the direction sought with a large enough effect; inconclusive = small, poorly fitted or top-dose-only effect, or another doubt; inactive = no such curve, though single readings can be large; an effect the other way counts as inactive or inconclusive.
SMILES,AmpC inh detg,SARS PLP yeast,Shiga toxin inh,Cycloheximide cs,AMA1 RON2 block,AmpC no deterg
CC1(c2ccccc2)NC(=O)N(CC(=O)Nc2ccc3c(c2)OCO3)C1=O (configuration not stated),2.6%,-1.8%,-6.4,-3.7,43.5%,-9.0%
CC(=O)Nc1ccc(C(=O)Nc2ccc3c(c2)OCCO3)cc1,-15.4%,0.4%,42.0*,27.1*,1.6%,-12.8%
Cc1cccc(NC(=O)c2ccc3c(c2)OCCO3)c1,-9.6%,-7.3%,41.1*,31.5,0.5%,7.3%
Cc1cc(/C=N/NC(N)=S)c(C)n1-c1ccc(Br)cc1,4.8%,?,-7.8,7.5,21.2%,-52.9%
O=C(CSc1ncnc2nc[nH]c12)c1ccccc1,0.3%,-0.9%,99.6*,35.3*,7.0%,-22.0%
COc1ccc2nc3c(nc2c1)CCCC3,-7.8%,0.2%,30.9,33.2*,-7.1%,2.7%
CCN(CC)S(=O)(=O)c1cccc(-c2cn3cc(C)ccc3n2)c1,0.9%,-7.9%,98.5*,65.8*,-5.7%,46.5%
O=C(COc1ccc(Cl)cc1)Nc1cc2c3c(c1)CC(=O)N3CCC2,-19.7%,-7.0%,nt,nt,-8.6%,-19.2%
C/C(CC(=O)Nc1ccc(N(C)C)cc1)=N\NC(=O)c1ccc(Cl)cc1Cl,-16.4%,-14.5%,19.3,17.5,19.1%,-21.7%
COc1ccc(CN2CC(C(=O)NCCC3=CCCCC3)CC2=O)cc1 (configuration not stated),-0.6%,-1.2%,-16.1,-3.7,9.4%,42.5%
CN1C(=O)Cc2cc(S(=O)(=O)CCC(=O)Nc3ccc(F)c(Cl)c3)ccc21,4.3%,nt,nt,nt,nt,nt
CN(CC(=O)Nc1cccc(F)c1)C(=O)c1cccc(N2C(=O)CCC2=O)c1,1.0%,3.7%,nt,nt,-1.8%,1.6%
O=C(O)C1CCN(c2ccc(S(=O)(=O)N3CCC(C(=O)O)CC3)cc2[N+](=O)[O-])CC1,-14.8%,3.5%,-2.6,-2.5,0.5%,23.7%
CC(=O)Nc1ccc(SCC(CC(C)C)N2CCN(CC(C)C)CCC2=O)cc1 (configuration not stated),nt,nt,-13.5,-10.0,nt,nt
C=CCC(=O)N1CCC(n2nccc2NC(=O)c2ccc3c(c2)OCO3)CC1,nt,nt,nt,nt,9.8%,nt
Cc1cc(C(=O)N2CCN(C(c3ccccc3)c3ccccc3)CC2)on1,-5.4%,-8.7%,-2.5,-6.5,0.0%,105.5%
Cc1cccc(-c2noc(Cc3ccc(Cl)cc3)n2)c1,-2.6%,-7.3%,96.3,39.6*,94.6%,-36.1%
CNc1oc(-c2ccccc2)nc1C#N,-3.2%,-8.3%,37.5*,19.6*,-11.4%,-8.2%
O=c1c2ccccc2oc2ccc(Oc3ccccc3)cc12,-5.7%,-6.6%,42.0*,40.9*,145.1%,-29.4%
O=C(N/N=C\c1cc([N+](=O)[O-])ccc1N1CCCC1)c1ccccn1,-5.3%,-1.2%,48.5*,21.6*,32.5%,-15.0%
NS(=O)(=O)c1ccc(Nc2ncccc2[N+](=O)[O-])cc1,-14.2%,-14.1%,29.6,16.5,-14.8%,-8.5%
CCCCNc1nc2cccnc2s1,1.4%,-2.1%,61.7*,22.3*,6.7%,-8.6%
Cc1cc(C)c2c3c(sc2n1)C(=O)N(c1ccccc1)CC(=O)N3,4.3%,0.3%,32.8,-2.3,-8.1%,-18.6%
O=C(Cc1ccccc1)Nc1ccc(N2CCOCC2)cc1,-11.2%,-0.2%,45.7*,28.1*,0.0%,-6.8%
CCc1ccc(NC(=O)COC(=O)Cn2cnc3ccccc32)cc1,?,1.4%,nt,nt,27.7%,-0.5%
SMILES,AmpC inh detg,SARS PLP yeast,Shiga toxin inh,Cycloheximide cs,AMA1 RON2 block,AmpC no deterg
O=C(Nc1nc2ccc([N+](=O)[O-])cc2s1)c1ccco1,2.3%,2.5%,44.2,27.4*,nt,-0.2%
CCOC(=O)C1CCCN(C(=O)c2cc(-c3ccccc3)on2)C1 (configuration not stated),0.4%,-4.9%,79.4*,42.4*,-8.5%,-1.0%
NC(=O)c1ccccc1C[C@H](C(=O)O)N1C(=O)c2ccc(C(=O)O)cc2C1=O,5.2%,1.0%,-6.8,-7.1,nt,-3.7%
C/C(=N/NC(=O)CNC(=O)c1ccccn1)c1ccccc1,4.6%,3.9%,10.4,9.8,99.9%,-29.4%
C/C(=N\NC(=O)c1c(Br)c(C)nn1C)c1cccc(NC(=O)c2ccccc2F)c1,-14.4%,-3.4%,66.2*,20.7*,18.7%,24.2%
Cc1ccc(/C=C2\SC(N3CCCCC3)=NC2=O)cc1,-8.3%,-10.2%,72.8*,42.4*,1.4%,-5.0%
CN(C)c1ccc(/C=N/Nc2nc3ccccc3o2)cc1,-2.2%,-1.2%,33.6,5.0,8.8%,-32.1%
COc1ccc(-c2cn(-c3ccccc3)nc2CO)cc1,-11.2%,-3.2%,111.5*,36.7*,-4.3%,-30.7%
CCCC(=O)OCCNc1cc(Sc2nc3ccccc3[nH]2)c2nonc2c1[N+](=O)[O-],?,-8.5%,-7.0,-5.2,-24.6%,12.6µM*
C=CCNCCOCCOc1ccc(C)cc1Br,?,-15.0%,47.0,28.5*,-15.4%,-6.1%
C=CCn1c(SCC(=O)NCCCC)nc2scc(-c3ccco3)c2c1=O,?,7.6%,-3.3,-0.5,-19.6%,-23.4%
O=C(COc1ccccc1)Nc1ccc2oc(=O)ccc2c1,-10.0%,-1.2%,51.9*,23.0*,-2.7%,-26.1%
CCc1ccc(/C=C2/SC(=S)N(CCC(=O)Nc3ccc(C(=O)O)cc3)C2=O)cc1,-1.8%,-1.5%,-10.9,-1.9,nt,2.1%
COc1ccccc1Oc1c(C)oc2c(CN3CCOCC3)c(O)ccc2c1=O,5.7%,9.4%,1.7,-3.3,8.9%,-1.5%
Cc1csc(CNC(=O)C2CCC(=O)N(CCCc3ccccc3)C2)n1 (configuration not stated),2.8%,9.1%,-6.2,-3.5,0.9%,-0.2%
Cc1ccc(OCCn2cnc3cc([N+](=O)[O-])ccc3c2=O)cc1,?,-0.6%,-4.6,-1.4,1.9%,-23.8%[11.4 µM]
O=C1/C(=C/c2ccc(F)cc2)SC(=S)N1N1CCOCC1,0.5%,14.1%,16.4,2.6,5.2%,-18.0%
Nc1ccccc1C(=O)NN=Cc1cccc([N+](=O)[O-])c1,nt,nt,nt,nt,5.2%,nt
NNC(=O)c1ccc(Cn2cc(Cl)cn2)o1,-1.4%,-0.9%,24.5,18.4*,92.5%,-5.6%
COc1ccccc1-c1nnc(NC(=O)CCS(=O)(=O)c2ccccc2)o1,2.4%,-3.5%,4.3,9.6,33.5%,-4.6%
Nc1nc(SCc2ccccc2)c2[nH]cnc2n1,-0.4%,0.5%,19.2,18.6,5.6%,-28.0%
